# Laboratory results from PubChem BioAssay.
# Several values for one entry are separate records, joined by “and”; a condition that tells them apart may be missing. Identical values can stand only once. Activity calls are given as the source filed them. Unless noted, how the calls were made is not given here.
# What was measured:
# [1] = test system: Hepatitis C virus NS3 helicase; test: HCV NS3 helicase inhibitors, primary screen, biochemical, fluorescence polarization, LOPAC1280 library (AID 687035; in the data active means inhibition above about 37%); conditions: Purified HCV NS3 helicase, Cy5-dT15 ssDNA binding fluorescence polarization; stronger effect = higher value; concentration not given here
# [2] = Cy5 fluorescence quenching or enhancement artefacts, artefact control for HCV NS3 helicase inhibitor project, biochemical, LOPAC1280 (AID 687037); conditions: Cy5-DNA-NS3h complex fluorescence interference counterscreen
# [3] = test system: Aerobactin synthetase IucA (Klebsiella pneumoniae); test: IucA aerobactin synthetase inhibitors, biochemical, Tocris library, absorbance (AID 1345561); conditions: purified IucA enzyme assay, absorbance (OD) read-out; stronger effect = lower value;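 tested at 8 µM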;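 further: 100% = enzyme without compound and 0% = no enzyme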
# [4] = sensitizers of A549 cells to miR-34 induction, primary screen, imaging, A549 dox-inducible miR-34, nuclei and caspase counts (AID 1347080;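 active means compounds whose cell count with miR-34 switched on is under 0.7 times the count with it off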); conditions: A549 miR-34 inducible, Hoechst nuclei count, 48 h
# [5] = phospholipid biosynthesis inhibitors in animal cells, primary screen, cell-based, LOPAC library, screen 4 (AID 1347384); conditions: phospholipid biosynthesis inhibition screen, at 10 µM
# [6] = viability rescue of complex I mutant cybrids, primary screen, cell-based, galactose medium, ATP luminescence (AID 1645843;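 active means z-score of at least 1.8 in each of two replicates, scored against plate mean and spread of sample wells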;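 further: positive z means more ATP and so rescue of galactose-driven cybrid death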); conditions: complex I mutant cybrid cells, 72 h, stronger effect = higher value
# [7] = circadian clock period modulators, cell-based, LOPAC library, luminescence reporter (AID 2774); conditions: circadian reporter cells, at 7 µM, actives lie on both sides;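 further: values are relative to mean of DMSO wells on each plate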
# [8] = hESC survival regulators, cell-based (AID 493140); conditions: human embryonic stem cell survival screen; stronger effect = higher value;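 further: cells exposed to compounds for four days before counting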
# [9] = liver-stage malaria parasite growth inhibition, primary screen, cell-based, HepG2, luciferase luminescence, HepG2 viability (AID 624349; in the data active means parasite load remaining mostly below about 12%, no sharp cut-off; inactive means mostly above about 10%;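 further: 100% = mean of DMSO negative control wells on the same plate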); conditions: P. berghei liver stage in HepG2, luciferase luminescence, concentration not given here; parasite load remaining: stronger effect = lower value; viability: measured here: HepG2 viability without parasites
# [10] = survival rescue of mitochondrial mutant cells in low glucose, primary screen, MELAS cybrids, Rieske KO mouse fibroblasts, CellTiter-Glo (AID 1508586;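 active means mean z-score across replicates of 1.96 or higher in either the MELAS or the Rieske mutant cell line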;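 further: z relative to plate mean and SD of compound and empty wells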)
# [11] = inhibitors of Cryptococcus chitosan production, flow cytometry, Cibacron Brilliant Red staining (AID 1347148); conditions: Cryptococcus neoformans chitosan, stronger effect = lower value; at 10 µM unless noted;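 further: compound exposure lasted three days at 37 degrees C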
# [12] = stronger effect = lower value, cell number ratio, induced over uninduced
# [13] = measured here: relative caspase fold change +Dox/-Dox
# [14] = measured here: total cells with miR-34 induction, stronger effect = lower value
# [15] = measured here: total cells without miR-34 induction
# [16] = MELAS cybrid survival, CellTiter-Glo 48 h, stronger effect = higher value
# [17] = Rieske KO mouse fibroblast survival, CellTiter-Glo 72 h
Compound,inhibition [1],fluorescence ratio (interference) [2],remaining activity [3],"fold change [4, 12]","fold change [4, 13]","cell count [4, 14]","cell count [4, 15]",outcome [5],z-score [6],period change [7],survival [8],parasite load remaining [9],viability [9],"z-score [10, 16]","z-score [10, 17]",fold fluorescence [11]
CCc1ccc2c(-c3cccc(Cl)c3)nc(=O)n(CC)c2n1,-2% (inactive),1 (inactive),124% (inactive),1.11 (inactive) and 0.913 (inactive),1.55 and 0.664,9380 and 8340,8460 and 9140,inactive,1.02 (inactive) and -0.175 (inactive),,,,,,,
CC(C)(C)c1ccc(/C=C/C(=O)Nc2ccc3c(c2)OCCO3)cc1,-1% (inactive),1 (inactive),109% (inactive),1.15 (inactive) and 1.27 (inactive),0.847 and 0.54,4930 and 3950,4270 and 3100,inactive,-1.38 (inactive) and -0.7 (inactive),,,,,,,
N[C@@H](CS(=O)O)C(=O)O,-5% (inactive),0.9 (inactive),124% (inactive),1.01 (inactive) and 0.998 (inactive),1.54 and 0.698,10700 and 8340,10600 and 8360,inactive,0.58 (inactive) and 0.25 (inactive),0.04 h (inactive),,,,,,
Clc1ccc2c(c1)N=C(N1CCNCC1)c1ccccc1N2,-2% (inactive),1 (inactive),102% (inactive),1.02 (inactive) and 0.994 (inactive),1.15 and 0.797,7100 and 7380,6990 and 7420,inactive,-0.785 (inactive) and -0.84 (inactive),,,,,,,
c1ccc(C(NCCNC(c2ccccc2)c2ccccc2)c2ccccc2)cc1,-4% (inactive),1 (inactive),112% (inactive),0.972 (inactive) and 0.853 (inactive),0.809 and 1.79,5830 and 5710,5990 and 6700,inactive,-1.29 (inactive) and -0.705 (inactive),,,,,,,
CCCN(CC1CC1)c1nc(C)nc(Nc2c(Cl)cc(Cl)cc2Cl)c1Cl,-2% (inactive),1 (inactive),116% (inactive),1.08 (inactive) and 0.941 (inactive),0.691 and 0.818,9180 and 7650,8510 and 8120,inactive,-1.02 (inactive) and -0.83 (inactive),0.125 h (inactive),,,,,,
c1ccc(C(NCc2cccnc2)(c2ccccc2)c2ccccc2)cc1,0% (inactive),1 (inactive),95% (inactive),1.09 (inactive) and 0.901 (inactive),1.48 and 1.53,7080 and 6130,6480 and 6800,inactive,-1.03 (inactive) and -0.695 (inactive),,,,,,,
CCCn1c(=O)c(C)cn2nc(N)nc12,-2% (inactive),1 (inactive),123% (inactive),0.963 (inactive) and 0.912 (inactive),2.19 and 0.621,10000 and 9600,10400 and 10500,inactive,0.8 (inactive) and -0.21 (inactive),,,,,,,
Cc1ccc2c(c1)C(=O)C1(O)CCN(c3ccccc3)C1=N2 (centres undefined),,,119% (inactive),0.944 (inactive) and 1.14 (inactive) and 0.93 (inactive),1.39 and 0.747 and 0.79,2140 and 6710 and 5140,2270 and 5900 and 5530,,0.035 (inactive),,,,,,,
CN(C)CCCSC(=N)N,,,105% (inactive),0.94 (inactive) and 0.947 (inactive),0.889 and 0.696,8690 and 7530,9240 and 7950,,-0.34 (inactive),,12 (inactive),63.2% (inactive),78.8%,0.388 (inactive),-0.104,
CN1CCc2cccc3c2[C@H]1Cc1ccc(O)c(O)c1-3,,,113% (inactive),0.946 (inactive) and 0.949 (inactive) and 0.917 (inactive),0.839 and 1.17 and 0.734,7920 and 7790 and 8530,8370 and 8210 and 9300,,-1.04 (inactive) and -2.25 (inactive),,6.58 (inactive),7.04% (inactive) and 82% (inactive) and 31.2% (inactive),42.7% and 84.6% and 138%,0.207 (inactive) and -0.194 (inactive),0.641 and 0.16,
Oc1cc2c(cc1O)CN(C(=S)NCCc1ccc(Cl)cc1)CCC2,0% (inactive),1 (inactive),72.4% (inactive),,,,,inactive,-0.99 (inactive) and -1.23 (inactive),0.035 h (inactive),,,,,,5.63 [at 132.7 µM] (inactive)
O=C1NC(c2cccc([N+](=O)[O-])c2)=CCN1c1ccccc1O,-4% (inactive),1 (inactive),111% (inactive),0.967 (inactive) and 1.03 (inactive) and 0.928 (inactive),1.12 and 1.35 and 0.882,10200 and 5990 and 8100,10600 and 5810 and 8730,inactive,-0.245 (inactive) and 1.08 (inactive),-0.125 h (inactive),,,,,,
O=C(O)CCC/C=C\C[C@@H]1[C@@H](/C=C/[C@@H](O)COc2cccc(Cl)c2)[C@H](O)C[C@@H]1O,,,110% (inactive),0.943 (inactive) and 0.93 (inactive) and 0.921 (inactive),1.66 and 1.25 and 1.86,5470 and 5960 and 8580,5810 and 6400 and 9320,,-0.155 (inactive),,113 (inactive),,,,,
CC1CCN=C(N)S1 (centres undefined),-2% (inactive),1 (inactive),103% (inactive),1.02 (inactive) and 0.923 (inactive),1.68 and 0.753,9440 and 8650,9270 and 9380,inactive,0.31 (inactive) and 1.27 (inactive),-0.02 h (inactive),,,,,,
O=C1NC(=O)c2cc(Nc3ccccc3)c(Nc3ccccc3)cc21,0% (inactive),1 (inactive),123% (inactive),1.14 (inactive) and 0.996 (inactive),1.65 and 1.45,3180 and 3240,2790 and 3260,inactive,-1.08 (inactive) and -0.55 (inactive),,,,,,,
Nc1ccc(-c2nc3ccc(-c4nc5ccc(N)cc5[nH]4)cc3[nH]2)cc1,-5% (inactive),0.6 (active),107% (inactive),1.02 (inactive) and 0.968 (inactive),0.586 and 0.928,11200 and 10100,10900 and 10500,inactive,4.82 (active) and 5.54 (active),,,,,,,
Nc1nc2c(cnn2CCc2ccccc2)c2nc(-c3ccco3)nn12,0% (inactive),1 (inactive),107% (inactive),0.995 (inactive) and 1.05 (inactive),1.09 and 1.04,10300 and 7560,10400 and 7200,inactive,0.15 (inactive) and -0.35 (inactive),,,,,,,
COc1ccc(CCCOC(Cn2ccnc2)c2ccc(OC)cc2)cc1 (centres undefined),,,113% (inactive),1.01 (inactive) and 1.05 (inactive),1.53 and 0.475 and 0.778,1590 and 4390 and 2690,1570 and 4170 and 2650,,-0.775 (inactive),,,,,,,
